The entries come from a sample that favours hits as a whole.
Integrin act MD: integrin-mediated muscular dystrophy alleviation activation | Potency, µM (top dose mostly 38.3 µM), without a hit: top-dose activation, actives largely listed as activators | actives 0.064% (n = 350,000) | alpha7betagal myoblasts, beta-gal FDG fluorescence, 48 h | AID 624291;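 note: potency is the fitted concentration of half-maximal effect; 100% = response of the positive control SU9516; nearly all actives have a fitted effect of over 60% in size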
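alpha7betagal+/- myoblasts (passage 13, 250/well) treated 48 h at 37C with compounds at 1:260 dilution of DMSO stock. Lysed, then beta-galactosidase activity read as FDG fluorescence (ex 480/em 540) after 30 min, with pre-read for autofluorescence.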
Gal4-VP16 FLuc: Gal4-VP16 reporter inhibition counter-screen | Potency, µM (highest dose often 53.6 µM), inactives show at the highest dose activity, negative = inhibition, hits mostly inhibitors | Drosophila S2 Gal4-VP16 UAS-luciferase, luminescence, 20 h | actives 3.5% (n = 310,000);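 note: Gal4-VP16 expression switched on by copper sulfate through the metallothionein promoter; potency is the fitted concentration of half-maximal effect; % is set by controls: 0 for no effect and ±100 for the full control effect; nearly all actives have a fitted effect of over 50% in size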
RORgamma inh: ROR gamma (mouse) transcription inhibition. P51450. Drosophila S2 Gal4-RORgamma UAS-luciferase reporter, 20 h. Potency, µM (top dose mostly 53.6 µM), for inactives: top-dose activity change, negative = inhibition, actives largely listed as inhibitors. actives 5.4% (n = 310,000). AID 2551; note: potency is the fitted concentration of half-maximal effect; % is set by controls: 0 for no effect and ±100 for the full control effect; nearly all actives have a fitted effect of over 60% in size
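In this cell-based reporter format, copper sulfate (700 uM final) drives Gal4–ROR gamma fusion expression from a metallothionein promoter in Drosophila Schneider cells; compounds preincubated 1 hr, reporter read after 20 hr at ambient temperature.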
Giardia kill: Giardia lamblia killing; actives 0.15% (n = 340,000); AID 540267; activity change, % at 7.66 µM, hits read low; Giardia lamblia trophozoite viability; in the data active = activity change below about -80%; inconclusive = between about -30% and that limit;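 note: parasites exposed to compound for two days anaerobically before the ATP read; % is set by controls: 0 for no effect and ±100 for the full control effect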
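Compounds were tested on trophozoites seeded at 100 cells/well and held 48 hrs at 37 deg C anaerobically. An ATP-based luminescent kit measured the remaining live cells.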
ERG Ets-DNA blk: ERG Ets/DNA interaction inhibition; P11308; fluorescence polarization, His-ERG Ets domain / labelled DNA; Potency, µM (titrated, usually from 76.9 µM), for the others: at the highest dose FP activity, negative = inhibition, usual class: inhibitors; actives 0.028% (n = 370,000); active = well fitted inhibition curve with a large enough effect in the polarisation, with a control signal flat; inconclusive = small, poorly fitted or top-dose-only effect, or effect the other way, or a change in a side signal; inactive = no such curve, though single readings can be large or run the other way; the % refers to the polarisation;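 note: polarization taken with two DNA probes labelled with fluorescein and Texas red; potency is the fitted concentration of half-maximal effect; % of control where 0% means no effect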
Target sequence (P11308 whole entry, looked up, the tested form may be a part): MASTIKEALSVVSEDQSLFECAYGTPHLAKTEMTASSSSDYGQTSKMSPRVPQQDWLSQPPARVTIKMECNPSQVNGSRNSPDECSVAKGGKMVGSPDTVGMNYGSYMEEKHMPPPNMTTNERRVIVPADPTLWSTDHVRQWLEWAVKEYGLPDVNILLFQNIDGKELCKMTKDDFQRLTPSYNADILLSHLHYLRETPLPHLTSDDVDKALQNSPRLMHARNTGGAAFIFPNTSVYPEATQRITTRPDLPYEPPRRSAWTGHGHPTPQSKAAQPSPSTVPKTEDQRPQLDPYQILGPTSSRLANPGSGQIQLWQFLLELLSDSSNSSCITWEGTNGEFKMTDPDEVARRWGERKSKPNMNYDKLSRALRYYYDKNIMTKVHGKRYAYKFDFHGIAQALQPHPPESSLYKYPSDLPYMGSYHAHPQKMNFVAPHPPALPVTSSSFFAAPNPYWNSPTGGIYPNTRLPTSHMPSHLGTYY
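His-tagged ERG Ets domain (1 uM in the protein solution; 300mM KCl, 50mM Tris-HCl, 1mM EDTA, 1mM DTT, pH 7.5) received compound, then a probe mix of 5 nM fluorescein-DNA and 100nM Texas-615-DNA. Fluorescence polarization was read for both dyes.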
* hit, by the source's call; ? = inconclusive; nt = no result given; ! = a repeat was not active; [ ] = remark or other dose. Unless noted, calls come from the whole dose curve; as a rule, active = well fitted curve in the direction sought with a large enough effect; inconclusive = small, poorly fitted or top-dose-only effect, or another doubt; inactive = no such curve, though single readings can be large; an effect the other way counts as inactive or inconclusive.

SMILES	Integrin act MD	Gal4-VP16 FLuc	RORgamma inh	Giardia kill	ERG Ets-DNA blk
COc1ccc(C[C@@H]2CN3C(=NC[C@@H]3C)N2C[C@H](C)NC(=O)c2ccc(C)c(Br)c2)cc1	-38%	2%	2%	-12	4%
Cc1ccccc1-n1c(C)cc(/C=N/NC(=O)c2ccncc2)c1C	6%[7.66 µM]	10µM*	2.8µM*	10	-2%
Cc1cc(NC(=O)/C=C/c2cccc(Cl)c2)n(-c2nc3ccccc3[nH]2)n1	-16%	?	?	2	-11%
O=C(c1ccc(F)cc1)C1CCN(CCn2c(=S)[nH]c3ccccc3c2=O)CC1	nt	14µM*!	7.9µM*!	nt	nt
CCCn1c(-c2cccs2)nc2ccccc21	-25%	18µM*	4.5µM*	-6	2%
C[C@@H]1CC[C@H]2C(=O)N3[C@@H](CC[C@@H](C)[C@@H]3c3ccc(Br)cc3)C(=O)N2[C@@H]1c1ccc(Br)cc1	nt	-3%[10 µM]	11%[10 µM]	nt	nt
Cc1ccc(-n2ncc3c(NCCCn4ccnc4)ncnc32)cc1	nt	nt	nt	nt	2%
COc1ccccc1NC(=O)c1c(N=Cc2cccc([N+](=O)[O-])c2)cnn1C	9%	-5%	-6%	8	-10%
COC(=O)c1c(C)cc(O)c(C=O)c1O	-4%	nt	nt	-19	-9%
Cc1ccc2nc(-c3ccc(NC(=O)COc4ccccc4C(C)(C)C)cc3)sc2c1	nt	nt	nt	nt	2%
COc1cc(CNn2c(C)n[nH]c2=S)cc(Cl)c1OCc1ccccc1	-15%	-15%	7.9µM*	2	nt
COc1cc(CN2CCN(C(=O)c3ccccc3F)CC2)cc(OC)c1OC	-17%	3%	-5%	8	0%
COc1ccccc1NC(=O)COC(=O)CCc1ccc(S(=O)(=O)N2CCOCC2)cc1	7%	nt	nt	8	-2%
CCOC(=O)c1c(C)[nH]c(CCC(=O)NCc2ccccc2Cl)c1C	nt	nt	nt	nt	1%
COc1ccc(C(=O)NCC23C=CC(O2)C2C(=O)N(Cc4ccccc4)C(=O)C23)cc1 (centres undefined)	-7%	4%	-122%	3	-6%
CC1CCN(S(=O)(=O)c2ccc(C(=O)Nc3nnc(C4=COCCO4)o3)cc2)CC1	-6%	1µM*	1.1µM*	12	-21%
CCCCOc1ccc(C(=O)N2CCN(CC(=O)Nc3ccc(C)cc3)CC2)cc1OC	-40%	5%	10%	19	0%
O=C(c1cccnc1)N1CCN(c2ccc3ccccc3n2)CC1	7%	-4%	27%	-19	-1%
Cc1ccccc1N/N=C/c1c(C)nc2ccccn12	-7%	-6%	10µM*	-26	-4%
COc1ccc(-c2oc3ccccc3c(=O)c2OC(C)=O)cc1	-35%	?	7.1µM*	12	12%
CCc1ccc(CN(C)Cc2nc(Cc3cccc(C(F)(F)F)c3)no2)nc1	-8%	?	2.2µM*	-5	1%
O=C(Nc1nnc(Cc2ccc(Cl)cc2)s1)c1cccs1	-2%	20%[0.365 µM]	?	-3	-4%
C/C(=N/NC(=O)c1ccc(C)s1)c1cccc(NC(=O)c2ccoc2C)c1	0%	1%	?	-1	-8%
O=C(Nc1ccccc1N1CCN(c2ccc(F)cc2)CC1)C12CC3CC(CC(C3)C1)C2	-19%	-10%	-16%	-9	-7%
CC(C)Oc1ccc(C(=O)CCN2CCOCC2)cc1	-45%	nt	nt	28	-15%
SMILES	Integrin act MD	Gal4-VP16 FLuc	RORgamma inh	Giardia kill	ERG Ets-DNA blk
COC(=O)CSc1nnc(-c2sc3cc(OC)ccc3c2Cl)n1C	15%	-2%	11µM*	4	7%
CS/C(N)=N/N=C/c1c(O)ccc2ccccc12	-2%	7.1µM*	0.89µM*	-13	0%
Cc1sc2ncnc(NC3CCN(Cc4ccccc4)CC3)c2c1C	-23%	16µM*	?	9	-6%
Nc1c(C(=O)NC2CCCCC2)c2nc3ccccc3nc2n1/N=C/c1ccco1	nt	?	13µM*	nt	nt
COc1ccc(S(=O)(=O)N2CCN(Cc3nc4ccc(C)cc4o3)CC2)cc1	nt	nt	nt	nt	3%
COc1cc(/C=N/O)ccc1OCc1ccc(C(=O)O)cc1	-13%	4µM*	1µM*	-27	2%
O=C(/C=C/c1ccccc1)NC(=S)Nc1ccccc1	-2%	2µM*	?	23	-7%
CCNC(=S)NNC(=O)c1c(Cl)c(C)nn1C	16%	?	6.3µM*	-4	0%
Cc1ccc(NC(=S)NCCN(C2CCCCC2)C2CCCC2)cc1	-58%	-6%[10 µM]	11µM*	5	5%
COc1cc(CNn2cn[nH]c2=S)cc(Cl)c1OCc1ccc(F)cc1	6%	4µM*	7.1µM*	0	-4%
CCCCNC(=O)NNC(=O)c1ccco1	17%	-6%	-10%	-14	5%
Cc1ccc(-n2ncc3c(Nc4cccc(Cl)c4)ncnc32)c(C)c1	nt	nt	nt	nt	-2%
CC(C)NC(=O)NNC(=O)Cn1nnc(-c2cccc(Cl)c2Cl)n1	?	-30%	32µM*	5	-2%
Cn1cc(CNCc2cn(C)nc2-c2ccc(C3CCCCC3)cc2)cn1	-78%	?	-33%	-1	2%
COc1ccc(Br)c(C(=O)Nc2nc3ccccc3[nH]2)c1	-21%	5%	-44%	12	16%
Nc1nn2c(C(F)(F)F)cc(=O)[nH]c2c1N=Nc1cccc(F)c1	-19%	-16%	10µM*	-18	15%
C=CCNC(=S)Nc1ccc(Cl)cc1	-21%	?	16µM*	-1	-4%
CC1(C)C2CC=C(/C=N/NC(=S)NCCc3ccccc3)C1C2 (centres undefined)	-47%	7.1µM*	2µM*	?	10%
NC(=O)N/N=C/c1cn(-c2ccccc2)nc1-c1ccccc1	7%	?	-17%	-12	13%
Cc1ccccc1-n1c(-c2cccnc2)n[nH]c1=S	-13%	15%	?	14	-7%
COc1cc2c(cc1NC(=O)COC(=O)Cn1cnc3ccccc31)oc1ccccc12	-11%	3%[0.365 µM]	2µM*	-22	-9%
O=C(NCc1cccnc1)c1ccc(COc2ccc3c(c2)CCC3)o1	-30%	20µM*	-110%	3	1%
COC(=O)c1c(C)[nH]c(C(=O)/C=C/c2cccc(Cl)c2)c1C	-38%	?	8.9µM*	-4	-3%
Oc1c(Cl)cc(Cl)cc1/C=N/NC(=S)NC1CC2C=CC1C2 (centres undefined)	-14%	20µM*	4.5µM*	2	10%
